# PubChem BioAssay (EPA / NIEHS)
# Records with an inconclusive call do not appear. The source made the active and inactive calls. Rule for the calls, unless noted: active = hit-call score of the fitted dose curve at least 0.9, where 1 is the maximum; inconclusive = response in the unintended direction; inactive = score below 0.9.
# Experiments:
# PGR (gene 5241) [1] = target: PGR (gene 5241) (UniProt P06401); assay: TOX21_PR_BLA_Followup_Agonist_ratio: Tox21 HEK293 Progesterone Receptor (PR) Agonism Beta-lactamase Follow-Up Assay, Ratio (AID 2283933)
# How it was run: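 HEK293T PR-UAS-bla, 2% CS-FBS; 6 hr preincubation, cpd/DMSO pinned, 16 hr 37C/5% CO2; LiveBLAzer B/G 2 hr RT; FRET ch2/ch1 ratio, agonist direction vs DMSO. Viability by CellTiter-Glo in same wells.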
# PGR (gene 5241) [2] = target: PGR (gene 5241) (UniProt P06401); assay: TOX21_PR_BLA_Followup_Antagonist_ratio: Tox21 HEK293 Progesterone Receptor (PR) Antagonism Beta-lactamase Follow-Up Assay, Ratio (AID 2283934)
# How it was run: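 HEK293T PR-UAS-bla, 2% CS-FBS; 6 hr plating, then cpd + R5020 (1 nM final), 16 hr 37C/5% CO2. B/G FRET substrate 2 h RT. Ratio ch2/ch1 vs DMSO; CellTiter-Glo viability multiplexed, autofluorescence checked.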
# [3] = TOX21_PR_BLA_Followup_Agonist_viability: Viability Assessment in the Tox21 HEK293 Progesterone Receptor (PR) Agonism Beta-lactamase Follow-Up Assay (AID 2283935);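 note: signal loss means lower viability so actives are cytotoxic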
# How it was run: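 HEK293T PR-UAS-bla, 3,000 cells/well, 2% CS-FBS; 6 hr pre-incubation; cpd in DMSO, 16 hr 37C; LiveBLAzer 2 hr RT, then CellTiter-Glo 30 min RT, luminescence. Decrease = lost viability.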
# PGR (gene 5241) [4] = target: PGR (gene 5241) (UniProt P06401); assay: TOX21_PR_LUC_Followup_Agonist: Tox21 HEK293 Progesterone Receptor (PR) Agonism Luciferase Follow-Up Assay (AID 2283937; active = hit-call score of the fitted dose curve at least 0.9, where 1 is the maximum; inactive = score below 0.9)
# How it was run: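 Cells: HEK293-PR-A-luc, 3,000/well, 10% charcoal-stripped FBS assay medium. Compound added after 5 h; 16 h, 37C, 0% CO2. ONE-Glo luciferase, luminescence. Positive fit vs DMSO.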
# [5] = target: Thyroid hormone receptor alpha (Rattus norvegicus) + Thyroid hormone receptor beta (Rattus norvegicus) (UniProt P18113+P63059); assay: TOX21_TR_LUC_GH3_Antagonist_Followup: Tox21 GH3 Thyroid Hormone Receptor Antagonism Luciferase Follow-Up Assay (AID 2283942)
# How it was run: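 Rat pituitary GH3 cells with a TRα/TRβ-driven luciferase reporter, 5 h attachment, then 15 concentrations (92 uM to 5nM final) plus 1.0 nM T3 agonist, 24 h at 37C/5% CO2. ONE-Glo luminescence; signal change fitted against DMSO baseline.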
# THRA (gene 7067) = THRA (gene 7067) (UniProt P10827); assay: TOX21_TRA_COA_Antagonist_Followup_ratio: Tox21 Thyroid Hormone Receptor alpha Antagonism through Coactivator Recruitment Follow-Up Assay, Ratio (AID 2283953)
# How it was run: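 520:495 nm emission ratio (excitation 340 nm) reports fluorescein-SRC-2 peptide recruitment to GST-TRα LBD by TR-FRET with Tb anti-GST antibody. Values were normalized to DMSO (0%) and T3 control wells (100%); loss of signal indicated antagonism.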
# THRB (gene 7068) [6] = target: THRB (gene 7068) (UniProt P10828); assay: TOX21_TRB_BLA_Antagonist_Followup_ratio: Tox21 Thyroid Hormone Receptor beta Antagonism Beta-lactamase (BLA) Follow-Up Assay, Ratio (AID 2283958)
# How it was run: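 HEK293T TRb-bla (GAL4 DBD + hTRβ LBD), 2% cs-FBS phenol red-free DMEM, 5 h attach; cpds 11-pt triplicate, 18 h 37C; CCF4-AM 2 h RT; 460/530 ratio vs DMSO; CellTiter-Glo viability same wells.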
# [7] = TOX21_TRB_BLA_Antagonist_Followup_viability: Viability Assessment in the Tox21 Thyroid Hormone Receptor beta Antagonism Beta-lactamase (BLA) Follow-Up Assay (AID 2283961)
# How it was run: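 HEK293T cells stably expressing GAL4-DBD/human TRβ-LBD with UAS-bla reporter, 3,000 cells/well in phenol red-free DMEM, 2% charcoal-stripped FBS. Compounds at 11 concentrations in triplicate, 18 h at 37C/5% CO2; viability by CellTiter-Glo luminescence after 30 min at room temperature.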
# THRB (gene 7068) [8] = target: THRB (gene 7068) (UniProt P10828); assay: TOX21_TRB_COA_Antagonist_Followup_ratio: Tox21 Thyroid Hormone Receptor beta Antagonism through Coactivator Recruitment Follow-Up Assay, Ratio (AID 2283967)
# How it was run: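 Cell-free TR-FRET coactivator recruitment with GST-tagged TRβ LBD (5.0 nM) and fluorescein-labeled SRC-2 peptide (200 nM) detected by terbium anti-GST antibody (2 nM). The 520:495 nm emission ratio was normalized to DMSO (0%) and T3 (100%).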
# [9] = TOX21_TR_RXR_BLA_Antagonist_Followup_viability: Viability Assessment in the Tox21 Thyroid Hormone Receptor beta Retinoid X Receptor alpha (RXRa) Antagonism Beta-lactamase (BLA) Follow-Up Assay (AID 2283979)
# How it was run: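 RXRa-UAS-bla HEK293T cells seeded 2,500/well in phenol red-free DMEM with 2% charcoal-stripped FBS, attached 5 h, then exposed to compounds at 11 concentrations in triplicate for 16 h at 37C/5% CO2. Viability read by CellTiter-Glo ATP luminescence; bidirectional fit versus DMSO.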
# PGR (gene 5241) [10] = target: PGR (gene 5241) (UniProt P06401); assay: TOX21_PR_LUC_Followup_Antagonist: Tox21 HEK293 Progesterone Receptor (PR) Antagonism Luciferase Follow-Up Assay (AID 2283938);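 note: curve fitted upward as signal gain over DMSO baseline despite antagonist label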
# How it was run: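 HEK293-PR-A-luc cells were precultured 5 days in medium with 10% charcoal-stripped FBS, seeded 3,000/well, then exposed to compounds in DMSO for 16 h at 37C. Luciferase was read by ONE-Glo luminescence after 30 min at room temperature.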
# [11] = TOX21_PR_BLA_Followup_Antagonist_viability: Viability Assessment in the Tox21 HEK293 Progesterone Receptor (PR) Antagonism Beta-lactamase Follow-Up Assay (AID 2283936);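 note: hits lower the luminescence signal meaning cytotoxicity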
# How it was run: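 PR-UAS-bla HEK293T cells (3,000/well, 2% charcoal-stripped FBS) given compound plus R5020 agonist, 16 h at 37C. CellTiter-Glo added after bla read, 30 min at room temperature; luminescence loss indicates cytotoxicity.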
# [12] = TOX21_PR_LUC_Followup_Agonist_viability: Viability Assessment in the Tox21 HEK293 Progesterone Receptor (PR) Agonism Luciferase Follow-Up Assay (AID 2283941);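 note: loss of signal means cytotoxicity so actives lower viability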
# How it was run: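 Cells were kept 5 days in charcoal-stripped serum medium before plating HEK293-PR-A-luc at 3,000 cells/well. After 5 h they received DMSO-dissolved compound and incubated 16 h at 37C. Viability was taken from CellTiter-Glo ATP luminescence.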
# [13] = target: Nucleoli Translocation, AR (gene 367) (UniProt P10275); assay: UPITT_HCI_U2OS_AR_TIF2_Nucleoli_Antagonist: University of Pittsburgh U2OS Androgen Receptor-Transcriptional Intermediary Factor 2 (AR-TIF2) Antagonism High Content Imaging Assay for Nucleoli Translocation (AID 2283997)
# How it was run: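 U2OS cells expressing RFP-tagged human AR and GFP-tagged TIF2 were imaged by high-content fluorescence microscopy for red AR signal in the nucleolar region. Compounds were screened at 20 uM final (0.2% DMSO), with activity fitted relative to DHT as baseline.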
# [14] = target: Nucleoli Translocation, AR (gene 367) (UniProt P10275); assay: UPITT_HCI_U2OS_AR_TIF2_Nucleoli_Agonist: University of Pittsburgh U2OS Androgen Receptor-Transcriptional Intermediary Factor 2 (AR-TIF2) Agonism High Content Imaging Assay for Nucleoli Translocation (AID 2283998)
# How it was run: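 Cells express human AR fused to red fluorescent protein and TIF2 fused to GFP. Red fluorescence in the nucleolar region was quantified by high-content imaging and fitted as gain-of-signal against a DMSO baseline. Compounds were tested at 0.195 to 50 uM final (0.5% DMSO).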
# [15] = target: Ratio of Nucleoli Translocation and Cytoplasm, AR (gene 367) (UniProt P10275); assay: UPITT_HCI_U2OS_AR_TIF2_Nucleoli_Cytoplasm_Ratio_Agonist: University of Pittsburgh U2OS Androgen Receptor-Transcriptional Intermediary Factor 2 (AR-TIF2) Agonism High Content Imaging Assay for Ratio of Nucleoli Translocation and Cytoplasm (AID 2284000);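 note: hits raise the red nucleolar to cytoplasm ratio above vehicle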
# How it was run: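 U2OS cells expressing RFP-tagged human AR and GFP-tagged TIF2 were imaged by high-content fluorescence microscopy. The endpoint is the ratio of nucleolar to cytoplasmic red fluorescence, fitted for gain of signal relative to DMSO. Concentration-response spanned 0.195 to 50 uM final (0.5% DMSO).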
# [16] = CCTE_Harrill_HTTr_Viability_MCF7: CCTE's 6-hour Cell Viability Assessment for the High-Throughput Transcriptomics (HTTr) Platform, in MCF-7 cells cultured in DMEM + 10% fetal bovine serum, Harrill Lab (AID 2284010; active = hit-call score of the fitted dose curve at least 0.9, where 1 is the maximum; inactive = score below 0.9)
# How it was run: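 Cells were dosed with chemicals in an eight-point dilution series, imaged 6 hours later for propidium iodide uptake, and the endpoint was analyzed by bidirectional fitting against DMSO as negative control.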
# [17] = CCTE_Harrill_HTTr_Apoptosis_MCF7: CCTE's 6-hour Apoptosis Assessment for the High-Throughput Transcriptomics (HTTr) Platform, in MCF-7 cells cultured in DMEM + 10% fetal bovine serum, Harrill Lab (AID 2284011; active = hit-call score of the fitted dose curve at least 0.9, where 1 is the maximum; inactive = score below 0.9)
# How it was run: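 MCF-7 cells in DMEM + 10% fetal bovine serum were exposed to chemicals for 6 hours over an eight-point dilution series. Caspase-3/7 activation was imaged by high content imaging with CellEvent Caspase 3/7 Green; bidirectional fitting used DMSO as baseline.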
# [18] = target: Retinoic acid receptor RXR-alpha (Homo sapiens) (UniProt P19793); assay: TOX21_TR_RXR_BLA_Antagonist_Followup_ratio: Tox21 Thyroid Hormone Receptor beta Retinoid X Receptor alpha (RXRa) Antagonism Beta-lactamase (BLA) Follow-Up Assay, Ratio (AID 2283972)
# How it was run: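 RXRa-UAS-bla HEK293T cells in phenol red-free DMEM with 2% charcoal-stripped FBS; compounds at 11 concentrations in triplicate, 16 h at 37C. LiveBLAzer FRET-B/CCF4-AM substrate 2 h at room temperature; read as 460:530 nm ratio versus DMSO.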
# [19] = CCTE_Harrill_HTTr_CellCount_MCF7: CCTE's Cell Proliferation Assessment for the High-Throughput Transcriptomics (HTTr) Platform, Harrill Lab (AID 2284012);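 note: count of Hoechst-stained nuclei per well by high-content imaging in MCF-7 cells; cells exposed to compound for six hours; intended direction is loss of nuclei count meaning fewer cells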
# How it was run: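 Chemicals in eight-point dilution series are added to MCF-7 cells for six hours, nuclei are stained with Hoechst and imaged, and per-well nuclei counts are fitted in both directions relative to DMSO controls.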
# Sequence of PGR (gene 5241) (P06401 whole entry, looked up): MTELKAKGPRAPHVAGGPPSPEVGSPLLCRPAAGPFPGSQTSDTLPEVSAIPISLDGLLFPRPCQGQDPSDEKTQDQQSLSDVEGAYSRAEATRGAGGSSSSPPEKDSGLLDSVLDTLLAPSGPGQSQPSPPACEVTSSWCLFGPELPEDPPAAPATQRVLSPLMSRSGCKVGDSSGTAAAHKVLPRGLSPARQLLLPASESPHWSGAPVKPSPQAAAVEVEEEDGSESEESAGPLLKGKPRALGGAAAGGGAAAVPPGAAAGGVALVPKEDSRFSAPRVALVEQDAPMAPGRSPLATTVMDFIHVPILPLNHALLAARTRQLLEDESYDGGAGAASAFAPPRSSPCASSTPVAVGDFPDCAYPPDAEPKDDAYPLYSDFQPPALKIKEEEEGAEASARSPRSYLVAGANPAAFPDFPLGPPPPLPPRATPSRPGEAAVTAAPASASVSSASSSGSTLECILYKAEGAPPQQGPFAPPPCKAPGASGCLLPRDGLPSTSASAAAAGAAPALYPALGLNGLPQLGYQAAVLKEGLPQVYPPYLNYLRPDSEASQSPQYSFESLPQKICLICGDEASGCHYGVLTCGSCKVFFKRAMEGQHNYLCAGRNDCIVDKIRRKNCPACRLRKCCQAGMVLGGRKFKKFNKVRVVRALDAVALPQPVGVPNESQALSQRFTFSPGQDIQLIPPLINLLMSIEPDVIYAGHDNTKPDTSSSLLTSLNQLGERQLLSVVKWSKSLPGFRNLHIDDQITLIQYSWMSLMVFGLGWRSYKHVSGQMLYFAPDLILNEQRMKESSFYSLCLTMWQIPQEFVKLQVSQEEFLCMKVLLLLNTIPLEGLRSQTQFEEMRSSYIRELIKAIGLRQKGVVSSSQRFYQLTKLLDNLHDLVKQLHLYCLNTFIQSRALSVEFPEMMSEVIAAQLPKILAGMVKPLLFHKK
# Sequence of THRA (gene 7067) (P10827 whole entry, looked up, the tested form may be a part): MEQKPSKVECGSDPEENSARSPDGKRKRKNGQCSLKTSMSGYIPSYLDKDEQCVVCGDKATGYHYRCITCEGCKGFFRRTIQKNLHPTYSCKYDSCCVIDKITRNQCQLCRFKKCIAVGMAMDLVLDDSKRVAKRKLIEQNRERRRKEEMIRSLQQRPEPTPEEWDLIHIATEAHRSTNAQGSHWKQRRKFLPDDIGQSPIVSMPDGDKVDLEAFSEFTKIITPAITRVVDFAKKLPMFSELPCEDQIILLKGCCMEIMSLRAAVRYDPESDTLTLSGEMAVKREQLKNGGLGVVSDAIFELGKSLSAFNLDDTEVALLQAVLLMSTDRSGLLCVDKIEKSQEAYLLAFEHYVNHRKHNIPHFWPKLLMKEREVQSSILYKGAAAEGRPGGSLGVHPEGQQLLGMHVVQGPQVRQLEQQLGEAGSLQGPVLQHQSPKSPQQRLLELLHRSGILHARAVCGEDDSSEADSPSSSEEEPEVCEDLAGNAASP
# Sequence of THRB (gene 7068) (P10828 whole entry, looked up, the tested form may be a part): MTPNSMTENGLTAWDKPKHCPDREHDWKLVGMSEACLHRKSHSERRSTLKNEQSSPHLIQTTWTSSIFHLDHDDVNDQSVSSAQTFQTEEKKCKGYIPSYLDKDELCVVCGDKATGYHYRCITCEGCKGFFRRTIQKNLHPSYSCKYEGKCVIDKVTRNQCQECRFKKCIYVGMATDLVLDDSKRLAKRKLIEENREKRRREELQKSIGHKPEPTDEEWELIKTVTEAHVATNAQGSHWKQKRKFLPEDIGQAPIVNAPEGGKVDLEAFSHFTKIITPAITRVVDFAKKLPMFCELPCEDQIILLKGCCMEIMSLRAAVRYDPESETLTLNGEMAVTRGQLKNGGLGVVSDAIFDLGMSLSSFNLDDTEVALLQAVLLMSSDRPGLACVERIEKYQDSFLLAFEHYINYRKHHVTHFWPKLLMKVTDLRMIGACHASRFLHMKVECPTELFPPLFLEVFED
# Sequence of Retinoic acid receptor RXR-alpha (Homo sapiens) (P19793 whole entry, looked up): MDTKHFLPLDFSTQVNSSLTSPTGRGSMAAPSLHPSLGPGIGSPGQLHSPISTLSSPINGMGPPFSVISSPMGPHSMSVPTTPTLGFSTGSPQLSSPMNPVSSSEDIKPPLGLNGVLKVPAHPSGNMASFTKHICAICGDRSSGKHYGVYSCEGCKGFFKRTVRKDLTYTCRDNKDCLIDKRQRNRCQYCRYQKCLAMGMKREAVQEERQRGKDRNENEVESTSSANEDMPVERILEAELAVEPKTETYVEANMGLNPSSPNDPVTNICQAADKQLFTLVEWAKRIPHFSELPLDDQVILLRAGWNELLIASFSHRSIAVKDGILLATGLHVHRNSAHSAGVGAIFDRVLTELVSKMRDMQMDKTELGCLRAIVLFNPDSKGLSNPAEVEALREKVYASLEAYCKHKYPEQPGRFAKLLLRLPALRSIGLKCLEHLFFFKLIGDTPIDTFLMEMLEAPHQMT
# Sequence of Nucleoli Translocation, AR (gene 367) (P10275 whole entry, looked up, the tested form may be a part): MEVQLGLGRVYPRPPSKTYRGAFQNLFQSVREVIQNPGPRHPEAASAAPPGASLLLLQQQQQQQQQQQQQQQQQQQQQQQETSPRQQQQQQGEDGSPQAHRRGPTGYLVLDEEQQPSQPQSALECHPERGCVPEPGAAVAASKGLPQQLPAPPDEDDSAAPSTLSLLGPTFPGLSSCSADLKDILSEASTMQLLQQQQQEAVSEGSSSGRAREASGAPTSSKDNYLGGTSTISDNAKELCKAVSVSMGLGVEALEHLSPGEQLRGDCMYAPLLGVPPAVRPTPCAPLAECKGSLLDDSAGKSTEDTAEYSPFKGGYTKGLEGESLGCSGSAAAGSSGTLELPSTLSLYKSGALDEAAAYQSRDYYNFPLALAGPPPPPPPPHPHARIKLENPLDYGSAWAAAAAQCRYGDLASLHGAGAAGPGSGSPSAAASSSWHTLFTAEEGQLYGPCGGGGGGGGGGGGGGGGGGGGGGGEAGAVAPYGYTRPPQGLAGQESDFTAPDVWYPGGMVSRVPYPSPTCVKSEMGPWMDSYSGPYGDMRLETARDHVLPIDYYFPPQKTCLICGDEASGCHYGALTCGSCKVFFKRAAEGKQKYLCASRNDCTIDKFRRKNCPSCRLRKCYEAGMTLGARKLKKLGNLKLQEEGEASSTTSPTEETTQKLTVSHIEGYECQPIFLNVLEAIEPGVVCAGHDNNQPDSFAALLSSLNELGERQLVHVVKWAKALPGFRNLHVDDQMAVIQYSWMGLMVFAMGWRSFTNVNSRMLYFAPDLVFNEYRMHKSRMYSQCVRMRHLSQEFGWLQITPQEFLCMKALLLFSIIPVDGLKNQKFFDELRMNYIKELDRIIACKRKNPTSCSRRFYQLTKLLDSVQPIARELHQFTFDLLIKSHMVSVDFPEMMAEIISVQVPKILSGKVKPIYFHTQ
# Sequence of Ratio of Nucleoli Translocation and Cytoplasm, AR (gene 367) (P10275 whole entry, looked up): as the sequence (P10275 whole entry, looked up, the tested form may be a part) above
smiles,measurement,setting,value
C[C@]12CCC(=O)C=C1CC[C@@H]1[C@@H]2[C@@H](O)C[C@@]2(C)[C@H]1CC[C@]2(O)C(=O)CO,outcome,PGR (gene 5241) [1],inactive
same,outcome,PGR (gene 5241) [2],inactive
same,outcome,[3],inactive
same,AC50,PGR (gene 5241) [4],1.3 µM (active)
Cc1ccc(Nc2nccc(N(C)c3ccc4c(C)n(C)nc4c3)n2)cc1S(N)(=O)=O,AC50,[5],31.3 µM (active)
same,outcome,THRA (gene 7067),inactive
same,AC50,THRB (gene 7068) [6],14.7 µM (active)
same,AC50,[7],19.2 µM (active)
same,AC50,THRB (gene 7068) [8],19.2 µM (active)
same,outcome,[9],inactive
CCCC(=O)O[C@]1(C(=O)CO)CC[C@H]2[C@@H]3CCC4=CC(=O)CC[C@]4(C)[C@H]3[C@@H](O)C[C@@]21C,outcome,[3],inactive
same,outcome,PGR (gene 5241) [10],inactive
CCCC(=O)OCOC(=O)C1=C(C)NC(C)=C(C(=O)OC)C1c1cccc(Cl)c1Cl (configuration not stated),outcome,PGR (gene 5241) [1],inactive
same,outcome,PGR (gene 5241) [2],inactive
same,outcome,[3],inactive
same,outcome,[11],inactive
same,outcome,PGR (gene 5241) [4],inactive
same,outcome,PGR (gene 5241) [10],inactive
C[C@@H]1C[C@H]2[C@@H]3C[C@H](F)C4=CC(=O)C=C[C@]4(C)[C@@]3(F)[C@@H](O)C[C@]2(C)[C@@]1(O)C(=O)CO,outcome,PGR (gene 5241) [2],inactive
same,outcome,[3],inactive
same,outcome,[11],inactive
same,outcome,[12],inactive
CCCCC(C)=O,outcome,[13],inactive
same,outcome,[14],inactive
same,outcome,[15],inactive
same,outcome,[16],inactive
same,outcome,[17],inactive
COC(=O)Nc1nc2ccc(S(=O)c3ccccc3)cc2[nH]1 (configuration not stated),outcome,[5],inactive
same,outcome,THRA (gene 7067),inactive
same,outcome,THRB (gene 7068) [6],inactive
same,outcome,[7],inactive
same,outcome,THRB (gene 7068) [8],inactive
same,outcome,[18],inactive
same,outcome,[9],inactive
same,outcome,[16],inactive
same,outcome,[17],inactive
same,outcome,[19],inactive
CC(=O)OCC(=O)[C@@]1(O)[C@H](C)C[C@H]2[C@@H]3CCC4=CC(=O)C=C[C@]4(C)[C@@]3(F)[C@@H](O)C[C@@]21C,outcome,PGR (gene 5241) [2],inactive
same,outcome,[3],inactive
same,outcome,[11],inactive
same,outcome,PGR (gene 5241) [10],inactive
O=C(O)c1cccnc1Nc1cccc(C(F)(F)F)c1,outcome,[5],inactive
same,outcome,THRA (gene 7067),inactive
same,outcome,THRB (gene 7068) [6],inactive
same,outcome,[7],inactive
same,outcome,THRB (gene 7068) [8],inactive
same,outcome,[18],inactive
same,outcome,[9],inactive
CC(C)(C)C(O)/C=C/c1ccc2c(c1)OCO2 (configuration not stated),outcome,PGR (gene 5241) [1],inactive
same,outcome,PGR (gene 5241) [2],inactive
same,outcome,[3],inactive
same,outcome,[11],inactive
same,outcome,PGR (gene 5241) [4],inactive
same,outcome,PGR (gene 5241) [10],inactive
same,outcome,[12],inactive
CC(=O)O[C@@]12CO[C@@H]1C[C@H](O)[C@@]1(C)C(=O)[C@H](O)C3=C(C)[C@@H](OC(=O)[C@H](O)[C@@H](NC(=O)OC(C)(C)C)c4ccccc4)C[C@@](O)([C@@H](OC(=O)c4ccccc4)[C@H]21)C3(C)C,outcome,[5],inactive
same,outcome,THRA (gene 7067),inactive
same,outcome,THRB (gene 7068) [6],inactive
same,outcome,THRB (gene 7068) [8],inactive
same,outcome,[18],inactive
same,outcome,[9],inactive
COc1ccc2c(c1)N(C[C@H](C)CN(C)C)c1ccccc1S2,AC50,[5],2.79 µM (active)
same,outcome,THRA (gene 7067),inactive
same,outcome,THRB (gene 7068) [6],inactive
same,outcome,[7],inactive
same,outcome,[18],inactive
same,outcome,[9],inactive
